# Measured values: the supplement of paper PMC6555819
# Legend:
# Test in all cases: PBM binding z-score (relative to random genomic background probes); higher = stronger binding; sequences stand for … in GC…GCGATTGACAGCGTAGAATGAAGG
# [1] = system: FXR:RXRa (NR concentration 270 nM, RXRa partner concentration 90 nM)
# How it was run: (§1)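 Regression normalization was applied to scanned fluorescence from custom Agilent 4×180K protein-binding microarrays. Before scanning, arrays were incubated 1 h with ligand-free nuclear receptor dimers, and binding was detected with antibodies against each partner (one per run). Binding z-scores use the random background probes as reference.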
# [2] = system: LXRa:RXRa (NR concentration 270 nM, RXRa partner concentration 90 nM)
# How it was run: as §1
# [3] = system: LXRa homodimer (NR concentration 270 nM)
# How it was run: as §1
# [4] = system: LXRb:RXRa (NR concentration 270 nM, RXRa partner concentration 90 nM)
# How it was run: as §1
# [5] = system: LXRb homodimer (NR concentration 270 nM)
# How it was run: as §1
# [6] = system: PPARa:RXRa (NR concentration 270 nM, RXRa partner concentration 90 nM)
# How it was run: as §1
# [7] = system: PPARg:RXRa (NR concentration 180 nM, RXRa partner concentration 90 nM)
# How it was run: as §1
# [8] = system: PPARg:RXRa 270nM:90nM, anti-RXR (NR concentration 270 nM, RXRa partner concentration 90 nM)
# How it was run: as §1
# [9] = system: PPARg:RXRa 30nM:10nM, anti-RXR (NR concentration 30 nM, RXRa partner concentration 10 nM)
# How it was run: as §1
# [10] = system: PPARg:RXRa 90nM:30nM, anti-RXR (NR concentration 90 nM, RXRa partner concentration 30 nM)
# How it was run: as §1
# [11] = system: PPARg:RXRa DBDmut IVT, anti-RXR (DBD mutation: RXRa K156A/R161A, NR concentration 270 nM, RXRa partner concentration 90 nM)
# How it was run: as §1
# [12] = system: PPARg:RXRa IVT, anti-PPARg (NR concentration 270 nM, RXRa partner concentration 90 nM)
# How it was run: as §1
# [13] = system: PPARg DBDmut:RXRa IVT, anti-PPARg (DBD mutation: PPARg1 K132A/R137A, NR concentration 270 nM, RXRa partner concentration 90 nM)
# How it was run: as §1
# [14] = system: PPARg DBDmut IVT, anti-PPARg (DBD mutation: PPARg1 K132A/R137A, NR concentration 270 nM)
# How it was run: as §1
# [15] = system: PPARg homodimer (NR concentration 180 nM)
# How it was run: as §1
# [16] = system: PXR:RXRa (NR concentration 270 nM, RXRa partner concentration 90 nM)
# How it was run: as §1
# [17] = system: PXR homodimer (NR concentration 270 nM)
# How it was run: as §1
# [18] = system: RARa:RXR (NR concentration 270 nM, RXRa partner concentration 90 nM)
# How it was run: as §1
# [19] = system: RARa homodimer (NR concentration 270 nM)
# How it was run: as §1
# [20] = system: RARb:RXRa (NR concentration 270 nM, RXRa partner concentration 90 nM)
# How it was run: as §1
Sequence,PBM binding z-score [1],PBM binding z-score [2],PBM binding z-score [3],PBM binding z-score [4],PBM binding z-score [5],PBM binding z-score [6],PBM binding z-score [7],PBM binding z-score [8],PBM binding z-score [9],PBM binding z-score [10],PBM binding z-score [11],PBM binding z-score [12],PBM binding z-score [13],PBM binding z-score [14],PBM binding z-score [15],PBM binding z-score [16],PBM binding z-score [17],PBM binding z-score [18],PBM binding z-score [19],PBM binding z-score [20]
GCTACTAGGTCAACTGATGGTCAGCTAAAGCTCG,4.07,3.11,0.488,2.22,0.314,4.47,7.27,6.19,3.31,5.71,8,8.03,2.65,2.15,2.57,1.75,-0.307,3.07,0.12,4.25
CCAGACAGGTGAGAATGTAACTCAGCCTCGATTA,-0.153,-0.116,-0.13,-0.00314,-0.187,0.0169,0.376,-0.212,-0.0571,-0.437,0.965,0.029,-1.25,0.0266,0.565,-0.276,0.0874,-0.141,1.11,0.234
CAAACTAGGTCACGGAGGTCAAAGTCCGTGCGTA,7.4,6.23,6.45,5.9,1.36,6.83,10.4,8.3,7.09,8.25,8.69,9.3,5.33,6.03,5.85,6.63,10.4,7.02,2.61,5.34
GTTCCAAGGTGAATAGGTCGTTGATGAGTAGGCG,1.29,0.977,-0.00758,0.642,0.0158,2.24,1.16,1.94,0.65,1.07,2.09,2.89,-0.109,0.149,1.58,1.02,0.352,2.05,0.818,2.22
CCTCGGAGGACAACAGGAGGTTAGAGCTGCCAGA,-0.155,-0.0847,-0.064,-0.556,-0.957,-0.226,0.177,-0.821,-0.597,-0.982,-0.279,-0.491,-1.7,-1.73,-0.214,-0.222,-0.363,-0.127,-0.352,1.32
CAAACTAGGTCAAGGGCAAAGTCGGTTTGTGCCA,3.97,3.12,0.592,2.17,0.2,5.38,9.21,8.06,6.95,8.38,8.17,8.56,2.21,2.46,3.97,2.25,0.415,2.77,0.377,4.27
CCTACTGGGCCATGGTCATTGATCAGTCAAAGCA,0.0298,-0.313,-0.591,-0.226,-1.02,0.969,1.05,1.3,-0.281,0.872,3.04,3.48,-0.574,-0.734,0.222,-0.316,-0.489,-0.363,-1.03,0.532
GCGATTAGTTGAAAGGGCAACCGAATGATTCTCG,0.286,0.514,-0.112,0.595,-0.521,1.88,1.74,3.51,1.24,2.72,0.242,0.29,-0.291,-0.4,0.619,0.575,0.0647,1.43,-0.197,1.87
CCTAGTTGGTCAAGGTCATACACGCTATAGGTAC,4.77,4.27,2.86,3.52,0.89,3.97,2.79,3.21,1.22,2.74,2.28,3.11,0.777,1.26,3.11,4.21,3.04,4.33,2.79,4.04
TAGCCTATGTCATTGGGCCAGTATAGTACGCATC,-0.278,-0.41,-0.519,-0.0433,-0.648,0.0352,0.577,0.178,0.0263,0.065,0.158,0.381,0.11,0.249,-0.0273,-0.188,-0.118,-0.0244,-0.0402,0.0995
GTACCAAGGTGAATATGTCGTTGATGAGTAGGCG,0.455,0.146,-0.0291,-0.0194,-0.329,0.873,0.753,0.42,0.0719,0.185,1.28,1.95,0.633,0.3,1.32,-0.126,0.282,0.44,0.46,1.22
ACTATTAGTTGACTTAGGGCAACCTATACGACGC,0.173,0.433,0.321,0.316,0.731,0.252,1.02,0.258,0.33,0.444,0.195,0.726,1.42,1.54,0.623,0.356,0.265,0.516,0.697,0.924
GGAACGAGGCCAAGTTGATAGCAGAGTTTGATGG,-0.211,-0.562,-0.768,-0.914,-0.878,0.0938,0.353,0.159,-0.422,-0.286,1.98,0.981,-1.22,-0.68,-0.613,-0.452,0.241,-0.778,-0.416,1.36
CCTAGCAGGCCAGGGTCATTCAAGCATTTCGCTT,2.69,2.29,-0.0917,2.54,-0.65,3.66,0.697,1.82,-0.631,0.991,0.315,0.694,-0.751,-1.91,1.59,3.11,-0.0887,3.29,-0.222,2.57
GCTATTAGTTGAAAGTGCAACCGAATGATTCTCG,0.0358,0.479,0.0569,0.177,0.0186,1.33,1.28,2.92,1.24,2.72,0.238,0.262,0.449,0.384,0.768,0.683,0.384,0.526,0.153,0.775
